# AmpC detergent: qHTS Inhibitors of AmpC Beta-Lactamase (assay with detergent); Potency, µM (doses to about 114 µM), hits mostly inhibitors; AmpC hydrolysis of nitrocefin, absorbance 480 nm, 0.01% Triton; AID 485294, 2010; 370,000 compounds, 0.041% hits; further: nearly all actives have a fitted effect of over 25% in size
# Target sequence (P00811 whole entry, looked up): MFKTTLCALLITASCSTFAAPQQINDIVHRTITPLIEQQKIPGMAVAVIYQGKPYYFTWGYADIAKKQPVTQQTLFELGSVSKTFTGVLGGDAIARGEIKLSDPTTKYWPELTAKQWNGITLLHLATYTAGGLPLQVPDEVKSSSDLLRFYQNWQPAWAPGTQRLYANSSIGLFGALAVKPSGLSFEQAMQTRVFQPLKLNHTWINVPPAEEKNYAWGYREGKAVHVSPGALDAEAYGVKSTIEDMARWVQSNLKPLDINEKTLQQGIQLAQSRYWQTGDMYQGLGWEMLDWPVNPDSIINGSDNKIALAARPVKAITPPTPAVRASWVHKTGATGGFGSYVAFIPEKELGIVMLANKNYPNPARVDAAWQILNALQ
#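 20 mM phosphate pH 7.0 + 0.01% (detergent screen) or 0.0001% Triton X-100; 5.3 nM AmpC reagent; cpd preinc 15 min RT; nitrocefin (800 uM stock) to start; A480 q20 s × 4 min; Activity was normalised to no-enzyme and no-compound control wells.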
# Sm TGR block: qHTS Assay for the Inhibitors of Schistosoma Mansoni Peroxiredoxins | Schistosoma mansoni thioredoxin glutathione reductase (TGR), Q962Y6 | purified TGR, DTNB reduction, TNB absorbance 405 nm | Potency, µM (doses to about 114 µM), most hits filed as inhibitors | 360,000 compounds, 3% hits; further: nearly all actives have a fitted effect of over 60% in size
#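 Kinetic colorimetric format: TGR-catalysed, NADPH-driven DTNB reduction monitored via TNB absorbance. Enzyme dispensed at 20 nM; compound exposure 15 min at room temperature before reaction start.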
# AmpC no deterg: qHTS Inhibitors of AmpC Beta-Lactamase (assay without detergent); AmpC nitrocefin hydrolysis, absorbance 480 nm, 0.0001% Triton; Potency, µM (titrated, usually from 57.1 µM), usual class: inhibitors; P00811; AID 485341, 2010; 330,000 compounds, 0.52% hits; further: nearly all actives have a fitted effect of over 20% in size
#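 AmpC (5.3 nM in the dispensed reagent) in 20 mM phosphate pH 7.0 with 0.01% (detergent screen) or 0.0001% Triton X-100 was preincubated with compounds for 15 min at room temperature. Nitrocefin was then added from an 800 uM solution, and hydrolysis was followed at 480 nm.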
# AMA1-RON2 inh: qHTS for Inhibitors of AMA1-RON; Towards Development of Antimalarial Drug Lead: Primary Screen | Plasmodium falciparum AMA1 (3D7) - RON2 peptide interaction | 360,000 compounds, 0.2% hits | Potency, µM (highest dose often 58.2 µM), usual class: inhibitors | AlphaScreen AMA1-biotinylated RON2 peptide binding | AID 720542, 2013; further: nearly all actives have a fitted effect of over 45% in size
#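 AMA1 (3D7) with his tag at 25 nM final met compounds first, then biotinylated RON2 peptide at 25 nM; detection used donor plus acceptor beads, 10 µg/mL apiece, read by AlphaScreen after 30 min at room temperature.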
# FMDV inh: High Throughput Screening for Foot and Mouth Disease Virus Antivirals; 410,000 compounds, 1.2% hits; Potency, µM (doses to about 57.9 µM), most hits filed as inhibitors; FMDV antiviral cell-based qHTS; calls by dose curve; tested in HEK293T cells; further: read-out not given here; nearly all actives have a fitted effect of over 45% in size
# Numbers stand for hits; n = inactive; u = inconclusive; x = no result shown; [ ] = another dose, or the depositor's remark. Rows were chosen to be rich in hits. Some 4.1% of all compounds tested hit in one or more screens of this group. Unless noted, the call rests on the fitted dose curve; in most records, active means well fitted curve in the direction sought with a large enough effect; inconclusive means small, poorly fitted or top-dose-only effect, or another doubt; inactive means no such curve, though single readings can be large; an effect the other way counts as inactive or inconclusive.
SMILES,AmpC detergent,Sm TGR block,AmpC no deterg,AMA1-RON2 inh,FMDV inh
CNC(=S)N1N=C(c2ccc(C)cc2)CC1c1ccc(N(C)C)cc1 (centres undefined),n,n,n,28.2µM,n
Cc1ccc(S(=O)(=O)Nc2ccccc2C(C(=O)OC(C)(C)C)C(=O)OC(C)(C)C)cc1,x,x,x,n,n
Cc1cc(C)n(CCc2nc(-c3cccs3)cs2)n1,n,n,n,n,n
CCOC(=O)c1ccc(NC(=O)CSc2nc3c(cc2C#N)N2CCC3CC2)cc1,n,n,x,x,12.6µM
Cc1ccc(NC(=O)c2ccccc2Cl)cc1-n1cnnn1,n,n,n,n,n
CCCc1nc(SCC(=O)N2CCC(C)CC2)c2c(=O)n(C)c(=O)n(C)c2n1,n,n,n,n,u
C=CCOC(=O)C(=O)/C=C/c1csc2ccccc12,n,28.2µM,n,n,n
CCOC(=O)c1ccc(-[n+]2c(-c3ccccc3)cc(-c3ccccc3)cc2-c2ccccc2)cc1,n,n,n,n,n
Cc1ccc(NC(=S)NC(=O)/C=C/c2ccco2)c(O)c1,n,18µM,n,n,u
CCN(CC)c1ccc2c(c1)oc(=O)c1c(Cl)cc(=O)oc12,n,6.31µM,n,n,u
CCOc1cc(C(=O)NCc2ccccc2)ccc1OCC(=O)N1CCOCC1,u,n,n[11.4 µM],n,n
Cc1ccc(-n2ncc3c(N4CCCCCC4)ncnc32)cc1C,n,n,x,x,56µM
Nc1ncc(S(=O)(=O)Nc2ccc(F)cc2F)cn1,n,n,x,x,n
Cc1ccc(-c2cc(-c3ccccc3)cc(-c3ccccc3)[n+]2-c2ccccc2)cc1,n,n,n,n,7.08µM
COc1ccc(C(C)=O)cc1COc1ccccc1[N+](=O)[O-],n,11µM,n,n,n
OC(CCN1CCCCC1)(c1ccccc1)c1ccccc1,n,n,n,n,n
CN1OC[C@@H]2CN(Cc3ccc4c(c3)OCO4)[C@H](c3ccc(N4CCCCC4)cc3)C[C@@H]21,x,x,x,14µM,n
CC(=O)N(CCN(C(C)=O)c1ccccc1)c1ccccc1,n,n,n,n,n
Cn1c(N)c(C(=O)CCl)c(=O)n(Cc2ccccc2)c1=O,n,11µM,n,n,28µM
FC(F)(F)c1ccc2c(c1)C1C=CCC1C(c1ccncc1)N2 (centres undefined),n,n,n,n,u
Cc1cccc(NC(=O)CSc2nc(-c3ccccc3)cc(=O)[nH]2)c1C,n,n,x,x,n
COC(=O)CSc1nc2sc3c(c2c(=O)n1-c1ccccc1)CCN(C)C3,n,35.5µM,n,n,n
CCC(=O)N(CCC(c1ccc(C)cc1)c1ccco1)Cc1ccco1 (centres undefined),n,14µM,n,n,n
Cc1sc2ncn(CC(=O)N3CCN(c4ccccc4)CC3)c(=O)c2c1S(=O)(=O)N1CCN(c2ncccn2)CC1,n,n,x,x,n
CCN1C(=O)C(=Cc2ccc(C)s2)C(=O)N(CC)C1=S,u,n,n,n[11.6 µM],39.8µM
SMILES,AmpC detergent,Sm TGR block,AmpC no deterg,AMA1-RON2 inh,FMDV inh
CC(OC(=O)C1=Cc2ccccc2OC1)C(=O)NC1CCCC1 (centres undefined),n,n,0.159µM,n,x
O=[N+]([O-])c1ccc(Cl)c(-c2ccc(/C=N/c3c(-c4ccco4)nc4ccccn34)o2)c1,n,n,n,n,n
Cc1cc(C)nc(-c2cccc3c2OC(CNC(=O)C2CCOC2)C3)n1 (centres undefined),x,x,x,x,n
CS(=O)(=O)N1CCN(c2ccccc2NC(=O)CSc2ccc(Cl)cc2)CC1,n,n,n,n,u
CC1CCN(C(=O)C2CCCN(S(=O)(=O)c3cccc4nsnc34)C2)CC1 (centres undefined),n,n,n,n,n
Cc1oc(-c2ccc(Cl)cc2)nc1CS(=O)CC(=O)N1CCC2(CC1)OCCO2 (centres undefined),u,20µM,n,n,n
CSc1nnc(N2C(=O)C(O)=C(C(=O)c3ccco3)C2c2ccc(F)cc2)s1 (centres undefined),n,50.1µM,n,n,n
CCn1c(CN2CCC(C)CC2)nc2cc(NC(=O)COc3ccc(Cl)c(C)c3)ccc21,n,n,x,x,18µM
COc1ccc(-c2c3c(=O)n(C)c(=O)n(C)c3cn2Cc2cccnc2)cc1,n,u,n,n,n
Cc1cc(C)nc(SC(C(=O)O)c2ccccc2)n1 (centres undefined),n,n,n,n,n
COc1ccc(-c2csc(-c3c(N)c(C(=O)c4ccccc4)n4ccccc34)n2)cc1OC,n,n,x,x,n
CCCSc1ccc2nc(-c3ccccc3)cn2c1,n,n,n,n,2.2µM
Cc1ccc2c(c1)-c1c(c(C(=O)N3CCN(c4cc(C)ccc4C)CC3)nn1C)CS2,n,n,x,x,n
CCOc1ccccc1NC(=O)CN1c2ccccc2S(=O)(=O)c2ccccc21,n,n,x,x,n
O=C(O)c1cc(N/N=C/c2ccc3c(c2)OCCO3)ccc1Cl,u,n,n,n,2.51µM
O=C(/C=C/c1ccco1)Nc1ccc(Cl)c(S(=O)(=O)N2CCOCC2)c1,n,8.9µM,n,n,22µM
Nc1nc2c(nc(Sc3ccc(Cl)cc3)n2C2OC(CO)C(O)C2O)c(=O)[nH]1 (centres undefined),x,x,x,x,n
COc1ccc(S(=O)(=O)Nc2ccc3oc4c(c3c2)C(=O)CC(C)(C)C4)cc1,n,n,x,x,n
CN(Cc1ccccc1)C1CC(=O)N(c2ccc(C(=O)O)cc2)C1=O (centres undefined),n,20µM,n,n,n
COc1ccc(-c2nnc(SCC(=O)NCc3ccco3)n2C)cc1,n,45µM,n,n,n
C/C(CC(=O)Nc1ccc([N+](=O)[O-])cc1)=N\NC(=O)c1ccccc1O,n,n,n,n,n
O=C(NCCCN1CCCCCC1)c1cc2c(=O)oc3ccccc3c2s1,n,50µM,n,n,n
COc1cccc(CNc2ccccn2)c1O,u,28µM,n,n,n
CCOc1ccc(-c2nnc(SCC(=O)NCCc3ccccc3)nc2-c2ccc(OCC)cc2)cc1,n,n,x,x,n
O=C(Nc1nc(-c2ccc(S(=O)(=O)N3CCOCC3)cc2)cs1)c1ccccc1,n,n,n,n,14µM
CC(=O)c1cccc(Nc2nn(-c3ccc(OC(F)(F)F)cc3)nc2C(C)=O)c1,n,n,x,x,n
CCOC(=O)/C(=C/c1ccc(OC(F)F)cc1)C1=Nn2c(nnc2-c2ccc(Cl)cc2)SC1,x,x,x,n,13µM
O=C(NCc1nnc2n1CCN(Cc1cccc(Cl)c1)CC2)c1cccc(F)c1,x,x,x,x,n
COc1cc(Nc2ccccc2Cl)c([N+](=O)[O-])nc1[N+](=O)[O-],n,39.8µM,n,n,u
Cc1ccc([N+](=O)[O-])cc1-c1ccc(/C=C(\C#N)c2[nH]nc(N)c2C#N)o1,n,n,32µM,n[11.6 µM],n
